High-throughput results from PubChem.
KCNQ2 enhance: KCNQ2 (rat) channel potentiation | O88943 | CHO-K1 KCNQ2, FluxOR thallium flux fluorescence; stronger effect = higher value | B-score at 10 µM | 310,000 tested, 0.54% active | AID 2239;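 active means fluorescence ratio B-score at least 3 SD of library B-scores, with initial fluorescence B-score within 3 of them, cut at about 5.3 in these data; same plate scores as AID 2156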;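 further: B-score of peak minus minimum over baseline fluorescence ratio after K+ and Tl+ stimulus; positive B-score means potentiation of KCNQ2 with more thallium influx and brighter signal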
Target sequence (O88943 whole entry, looked up): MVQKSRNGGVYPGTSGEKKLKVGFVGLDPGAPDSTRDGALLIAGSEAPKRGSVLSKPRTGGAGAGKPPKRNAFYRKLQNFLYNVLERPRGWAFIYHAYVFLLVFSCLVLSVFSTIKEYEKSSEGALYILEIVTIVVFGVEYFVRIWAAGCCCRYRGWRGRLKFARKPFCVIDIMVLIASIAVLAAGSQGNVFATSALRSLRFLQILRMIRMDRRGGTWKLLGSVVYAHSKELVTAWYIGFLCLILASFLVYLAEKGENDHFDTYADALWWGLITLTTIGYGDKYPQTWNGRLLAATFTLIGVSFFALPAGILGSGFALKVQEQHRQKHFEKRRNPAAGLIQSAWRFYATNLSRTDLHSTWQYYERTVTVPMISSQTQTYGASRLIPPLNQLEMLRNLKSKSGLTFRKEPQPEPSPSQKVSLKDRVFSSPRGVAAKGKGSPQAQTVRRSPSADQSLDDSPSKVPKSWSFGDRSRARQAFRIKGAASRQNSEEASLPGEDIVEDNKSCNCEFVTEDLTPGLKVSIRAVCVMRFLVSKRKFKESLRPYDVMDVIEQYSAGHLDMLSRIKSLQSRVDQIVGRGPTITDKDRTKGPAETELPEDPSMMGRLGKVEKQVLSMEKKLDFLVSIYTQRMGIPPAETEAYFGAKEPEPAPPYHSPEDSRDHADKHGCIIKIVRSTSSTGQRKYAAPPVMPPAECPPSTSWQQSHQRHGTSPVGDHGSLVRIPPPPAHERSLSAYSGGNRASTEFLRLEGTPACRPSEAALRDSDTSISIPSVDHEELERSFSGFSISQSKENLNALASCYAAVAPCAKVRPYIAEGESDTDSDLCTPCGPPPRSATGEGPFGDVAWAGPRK
KCNQ2 block: inhibitors of rat KCNQ2 potassium channel; O88943; CHO-K1 KCNQ2, FluxOR thallium flux, 20 min; stronger effect = lower value; B-score at 10 µM; 310,000 tested, 1.1% active; AID 2156;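 active means fluorescence ratio B-score at most minus 3 library SDs, with starting brightness B-score within 2 library SDs, cut at about -5.5 in these data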
Active calls of the source: *; i = inactive; nt = no result given. This is a sample that favours compounds with a hit; in the whole collection about 1.6% have one here.

SMILES | KCNQ2 enhance | KCNQ2 block
O=C(O)CC1(CC(=O)Nc2ccc(Br)cc2)CCCCC1 | -7.6 | -7.6*
CC1(CCCN2C(=O)c3ccccc3C2=O)OCCO1 | nt | i
CCOC(=O)c1ccccc1NC(=O)C1CCN(c2ncnc3sc(C)c(C)c23)CC1 | -6 | -6*
CN1/C(=C\C(=O)COC(=O)c2ccc(O)c(O)c2)C(C)(C)c2ccccc21 | -6.5 | -6.5*
CC(C)(C)OC(=O)[C@H]1[C@H](c2ccc([N+](=O)[O-])cc2)C2(C(=O)c3ccccc3C2=O)C2c3ccccc3C=NN21 (stereo partly drawn) | -6.1 | -6.1*
Cc1cc(C)nc(NCCCc2ccccc2)n1 | nt | i
C=CCn1c(=O)c(C(=O)Nc2ccccc2S(N)(=O)=O)c(O)c2ccccc21 | 5.7* | i
COC(=O)[C@@H]1CC[C@H](C)[C@@H](c2ccc(C)cc2)N1C(=O)c1ccc(/C=N/O[C@@H](C)c2cn([C@H](CO)Cc3ccccc3)nn2)cc1 | nt | i
Cc1cc(C)cc(N(CCC#N)C(=O)CSC2=Nc3ccccc3C3CC=NN23)c1 (stereo not drawn) | -6.1 | -6.1*
Cc1ccc(CN2CCc3c(OCC(=O)Nc4cccc(C)c4C)cccc3C2=O)cc1 | -7.2 | -7.2*
Cc1ccc(CN(CC(O)COc2cccc3[nH]cc(C)c23)C(C)(C)C)cc1 (stereo not drawn) | -6.7 | -6.7*
c1ccc(-c2cc3c(N4CCN(c5ncccn5)CC4)ncnc3s2)cc1 | nt | i
O=C(CSc1nnc(-c2ccccc2)c(-c2ccccc2)n1)NC1CCS(=O)(=O)C1 (stereo not drawn) | 0.87 | i
CC(=O)N1CCN(C(=S)NC(=O)c2ccc(S(=O)(=O)N3CCOCC3)cc2)CC1 | 0.2 | i
COc1ccccc1N1CCN(C(=O)c2oc3ccc(F)cc3c2C)CC1 | -6.5 | -6.5*
CC(=O)c1cccc(NC(=O)CN(C)Cc2ccc(OC(F)F)cc2)c1 | 0.81 | i
Cc1c(C)n(C)c2ccc(C(=O)N3CCN(c4ccccc4)CC3)cc12 | nt | i
O=S(=O)(NC1c2cccc3cccc(c23)C1Sc1ncccn1)c1ccc(Cl)cc1 (stereo not drawn) | -6.3 | -6.3*
CCn1c(SCc2ccccc2Cl)nc2nc3c(cc2c1=O)CCCC3 | nt | i
O=C(Cc1ccccc1)NCC(=O)OCc1ccc([N+](=O)[O-])cc1 | 0.91 | i
Nc1nonc1-n1nnc(C(=O)N/N=C/c2cc(Cl)ccc2O)c1CN1CCCCCC1 | nt | i
COc1ccc(OC)c(NC(=O)c2c3c(nc4ccccc24)CCC3)c1 | -6.1 | -6.1*
Cc1ccc(N2CCN(S(=O)(=O)N3CCOCC3)CC2)cc1C | 0.42 | i
Cc1cccc(CC(=O)N2CCC(n3nccc3NC(=O)C3CC3)CC2)c1 | 1.7 | i
COc1ccc(C)cc1Nc1n[n+](-c2ccccc2)c(-c2c(Cl)cccc2Cl)s1 | -6.5 | -6.5*
SMILES | KCNQ2 enhance | KCNQ2 block
COc1ccccc1S(=O)(=O)Cc1ccc(C(=O)N2CCN(c3ccc(C)cc3)C(C)C2)o1 (stereo not drawn) | -6.6 | -6.6*
COc1cccc(NC(=O)COc2ccc(C(=O)N3CCN(C)CC3)cc2)c1 | 2.2 | i
Cc1cc(=O)[nH]c2ccccc12 | nt | i
O=C(Nc1ncccc1O)c1ccc(Oc2ccccc2)cc1 | nt | i
COc1ccc(C2CC(c3c(-c4ccccc4)c4cc(Cl)ccc4[nH]c3=O)=NN2S(C)(=O)=O)cc1 (stereo not drawn) | 0.16 | i
CCOc1ccc(C(=O)Nc2cc(C)on2)cc1OCC | 0.02 | i
COC(=O)c1ccccc1NC(=O)c1nc(S(=O)(=O)Cc2ccccc2)ncc1Cl | nt | i
CC1CCCCC1NC(=O)C(Cc1ccccc1)NS(=O)(=O)c1cccs1 (stereo not drawn) | nt | i
Cc1cc(=O)cc(C)n1-c1ccccc1Br | 2 | i
Cc1ccc2oc(C(=O)NCCCN3CCOCC3)c(C)c2c1 | 0.1 | i
N/C(=N\OC(=O)c1cccc2ccccc12)c1ccc(Br)cc1 | -5.6 | -5.6*
CC1CCCC(N2C(=O)NC(NC(=O)c3ccco3)(C(F)(F)F)C2=O)C1C (stereo not drawn) | nt | i
O=C(Cn1ncc2c3ccccc3n(Cc3ccccc3)c2c1=O)NC1CCCC1 | nt | i
Cc1cccc(NC(=O)C(CCC(N)=O)NC(=O)OCc2ccccc2)c1 (stereo not drawn) | nt | i
CCOC1=C/C(=C/c2c(N)n3nc(-c4ccccc4)sc3nc2=O)C=CC1=O | -6.9 | -6.9*
O=C(/C=C/c1ccco1)NC(=S)Nc1ccccc1N1CCCC1 | nt | i
CC(=O)c1cn(N2CCCCC2)c(=O)[nH]c1=O | nt | i
O=C1COC(c2ccccc2)=CN1Cc1ccccc1 | nt | i
COc1cc(C2=NOC(C(=O)N3CCCCCC3)C2)cc(OC)c1OC (stereo not drawn) | -6.6 | -6.6*
COc1ccc(-c2c[n+]3c4n2CCCCC4=C(c2ccccc2)C3)cc1 | -6.2 | -6.2*
CSCCCNC(=S)N(C)CC(=O)Nc1ccc(C)cc1 | 1.2 | i
CCOC(=O)CSC1=C(C#N)C(c2ccco2)C(C(=O)Nc2cccc(C(F)(F)F)c2)=C(C)N1 (stereo not drawn) | -7.2 | -7.2*
Cc1ccc(C(=O)C(C)OC(=O)c2nc(Cl)ccc2Cl)cc1 (stereo not drawn) | nt | i
Cc1ccc(OCC(=O)NC(=S)Nc2ccc(Br)cn2)cc1C | nt | i
CCCCNC(=O)CNC(=S)N(Cc1ccccc1F)C1CCCCC1 | -6.8 | -6.8*
SMILES | KCNQ2 enhance | KCNQ2 block
Cc1nc(C(=O)Nc2cccc(Cl)c2Cl)nn1-c1cc(OC(C)C)c(Cl)cc1Cl | -6.3 | -6.3*
O=C(NCCCn1ccnc1)c1ccc(Cl)s1 | nt | i
O=C(NCc1ccccc1)NC1CCS(=O)(=O)C1 (stereo not drawn) | 0.42 | i
Clc1ccc(-c2nsc(N3CCOCC3)n2)c(Cl)c1 | 0.45 | i
Cc1ccc(C)c(OCC(=O)N/N=C/c2c(C)nn(-c3ccccc3)c2Cl)c1 | -7.4 | -7.4*
Cc1ccc(C)n1-c1sc2c(c1C#N)CCC(C)C2 (stereo not drawn) | -7.8 | -7.8*
COc1ccc(C(=O)CC(=O)C(=O)Nc2ccc(Cl)cc2)cc1 | nt | i
CC(C)(C)NC(=O)CCN(/N=C/c1ccccc1F)C1=NS(=O)(=O)c2ccccc21 | nt | i
COc1ccc(CCNC(=O)COC(=O)c2ccc(N3CCCC3=O)cc2)cc1OC | nt | i
CCn1nc(C(=O)NNC(=O)CCOc2cc(C)ccc2C)c2ccccc2c1=O | 1.7 | i
CCOC(=O)C1CCN(Cc2cccc(Oc3ccc(Cl)cc3)c2)CC1 | nt | i
CCn1c(-c2cc(-c3ccc(C)cc3)nc3ccccc23)n[nH]c1=S | nt | i
O=C(C1CC(=O)N(c2ccc(F)cc2)C1)N1CCC(c2nc3ccccc3[nH]2)CC1 (stereo not drawn) | nt | i
CC1=CC(C)(C)N(C(=O)c2ccccc2)c2ccccc21 | -5.6 | -5.6*
Cc1ccc(NC(=O)C2CCN(S(=O)(=O)c3ccc4c(c3)C(C)(C)C(=O)N4C)CC2)c(C)c1 | 1.8 | i
O=C(OCn1ncc(Br)c(Br)c1=O)c1ccc(F)cc1 | -5.6 | -5.6*
CCOC(=O)c1c(C)nc2c(c1-c1ccc(Cl)cc1)C(=O)CC(C)(C)C2 | nt | i
Cc1ccccc1Oc1cccc(C(=O)/C(C#N)=C/N(C)C)c1 | 0.88 | i
CCS(=O)(=O)c1nn2c(N)c(/C=C3/C=CC(=O)C(OC)=C3)c(=O)nc2s1 | nt | i
